From PubChem BioAssay
Hits are enriched below; roughly 7.9% of the tested compounds scored in any of these assays.
Marburg entry inh = qHTS for inhibitors of binding or entry into cells for Marburg Virus | hit rate 1.8% among 300,000 | AID 540276, 2011 | Potency, µM (highest dose often 37.8 µM), inactives show top-dose activity change, negative = inhibition, hits mostly inhibitors | Marburg virus pseudotyped entry inhibition, cell reporter; calls by dose curve; tested in HEK293 cells; also: potency is read from the fitted curve at half-maximal effect
HCV inh = qHTS Assay for Inhibitors of Hepatitis C Virus (HCV); Huh7.5.1 HCVcc-Cre infection, luciferase reporter, 44 h; Potency, µM (titrated, usually from 41.8 µM), without a hit: top-dose activity change, negative = inhibition, most hits filed as inhibitors; hit rate 3.4% among 340,000; AID 651820, 2012; active = well fitted inhibition curve with a large enough effect; inconclusive = small, poorly fitted or top-dose-only effect, or another doubt; inactive = no such curve, though single readings can be large or run the other way; also: potency is read from the fitted curve at half-maximal effect
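Luciferase read-out (15 sec integration) after a 15 min room-temperature substrate step quantifies HCVcc-Cre infection. Cells, 1,000 per well, had compound added 4 h post-plating, then virus at ~0.5 moi, and were cultured 44 h.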
Lassa entry inh = qHTS for Inhibitors of binding or entry into cells for Lassa Virus; hit rate 1.2% among 300,000; Lassa virus pseudotype entry inhibition, cell reporter; AID 540256, 2011; Potency, µM (highest dose often 37.9 µM), for the others: top-dose activity change, negative = inhibition, most hits filed as inhibitors; calls by dose curve; tested in HEK293 cells; also: potency is read from the fitted curve at half-maximal effect; nearly all actives have a fitted effect of over 50% in size
HCMV antiviral = qHTS Assay for inhibitors of the human cytomegalovirus (HCMV); HFF cells, HCMV-luciferase reporter, 72 h; stronger effect = lower value; activity change, negative = inhibition, % at 57.5 µM; hit rate 4.5% among 410,000; AID 1259415, 2018; in the data active = activity change below about -60%; inconclusive = no clear call, values can overlap the other calls; inactive = above about -39%
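Human foreskin fibroblasts infected with luciferase-reporter HCMV at MOI 1 PFU/cell, compounds at two doses. Luciferase measured 72 h post infection; normalized to buffer-only basal and Salinomycin (10uM) controls.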
FMDV inh = High Throughput Screening for Foot and Mouth Disease Virus Antivirals; hit rate 1.2% among 410,000; Potency, µM (series often up to 57.9 µM), without a hit: at the top dose activity change, negative = inhibition, most hits filed as inhibitors; FMDV antiviral cell-based qHTS; AID 1159524, 2015; calls by dose curve; tested in HEK293T cells; also: read-out not given here; potency is read from the fitted curve at half-maximal effect; nearly all actives have a fitted effect of over 45% in size
* hit, by the source's call; u = inconclusive; x = not tested or not shown; ! = not active in a repeat; [ ] = dose if it differs, or a comment. % is scaled to controls: 0 for no effect and ±100 for the full control effect.

SMILES | Marburg entry inh | HCV inh | Lassa entry inh | HCMV antiviral | FMDV inh
CN(C)c1ccc(C2C=C(c3ccc(Cl)cc3OC(F)F)Nc3ncnn32)cc1 (stereo not given) | u | 10µM* | 14µM* | -22 | -22%
CCOc1ccc(CCNC(=O)c2ccc3c(c2)N(Cc2ccccc2F)C(=O)c2ccccc2S3=O)cc1OCC (stereo not given) | u | x | -16%[46.1 µM] | -7 | -23%
COc1ccc(Nc2cc(C(=O)NCCCN3CCN(c4ccc(OC)cc4)CC3)c3ccccc3n2)cc1 | x | x | u | -75* | 40µM*
CC(=O)c1c(C)[nH]c(C(=O)Nc2cccc(S(=O)(=O)N(C)C)c2)c1C | 29%[46.1 µM] | u | -1% | 338 | 42%
CC1CCN(C(=O)NC(=O)c2ccc(Cl)cc2)CC1 | 8%[46.1 µM] | 2% | u | 26 | 27%
O=C(/C=C/c1ccccc1)NC(=S)Nc1cccnc1 | 12µM* | 20% | -3% | 22 | x
Cc1ccc(-n2ncc3c2CCCC3NC(=O)c2ccoc2)cc1C (stereo not given) | u | u | -30% | u | -28%
Cn1cnc(S(=O)(=O)NC2CCN(Cc3c(F)cccc3Cl)CC2)c1 | x | 1% | x | 7 | -18%
COc1ccc(/C=N/NC(=O)CCn2cnc(-c3ccccc3)c2-c2ccccc2)cc1 | 18µM* | 9% | 2.3µM* | -83* | u
COc1ccc(Br)cc1C(=O)Nc1cccc(-c2nnc(-c3ccco3)o2)c1 | 21µM* | u | -8% | u | x
O=C1c2ccccc2C(Nc2ccc3nc(-c4cccnc4)[nH]c3c2)N1Cc1ccco1 (stereo not given) | -6% | u | 3% | -36 | -15%
CCCC(=O)Nc1nc(C)c(-c2csc(Nc3ccccc3OC)n2)s1 | x | u | x | u | -16%
Cc1ccc(CNC(=O)CCCn2nc(C)c3c(C)n(-c4ccccc4)nc3c2=O)cc1 | x | u | 20%[46.1 µM] | u | 7.1µM*!
Cc1nn(CC(=O)Nc2cc(F)ccc2F)c(=O)c2cccn12 | u | x | 6%[46.1 µM] | 7 | -13%
CC(C)CCn1cnc2c(cnn2-c2ccc(F)cc2)c1=O | u | 10µM* | 3% | 23 | 11%
Cc1ncc(CN2CCCC(C(=O)Nc3ccc(-c4cccc(F)c4)cc3)C2)n1C (stereo not given) | u | 3.5µM* | u | -29 | u
CCN(CC)CCNC(=O)c1ccc(NC(=O)C2CCN(c3ncnc4sc(C)c(C)c34)CC2)cc1 | x | 13µM* | x | -71* | u
O=C(Nc1cccc(F)c1)C1CCCN(S(=O)(=O)c2cnc[nH]2)C1 (stereo not given) | x | 19% | x | -62* | -21%
CCn1c2ccccc2c2cc(/C=N/n3c(C)nnc3C)ccc21 | u | 3.5µM* | u | 108 | x
COCCCNC(=O)c1cc(-c2cccnc2)nc2ccc(S(=O)(=O)N3CCC(C)CC3)cc12 | x | x | 20%[46.1 µM] | 62 | 17%
COc1ccc(NC(=O)Nc2ccc(F)cc2F)c(C)c1 | u | -5% | -2% | 8 | 9%
CC1CCN(c2nc(CN3CCCCC3)nc3scc(-c4ccccc4)c23)CC1 | u | u | u | u | 32µM*
CC(=O)OCC=C1CCC2C3CC(C)C4=CC(=O)CCC4(C)C3C(O)CC12C (stereo not given) | u | -10% | u | -18 | -27%
Cc1noc(C)c1CSc1ccccc1C(=O)N1CCN(c2ccccc2)CC1 | -13% | -4% | 10µM* | -7 | u
O=C(NCCc1cccs1)c1ccc(Cl)c(Cl)c1 | u | -19% | 23% | -12 | 0%
SMILES | Marburg entry inh | HCV inh | Lassa entry inh | HCMV antiviral | FMDV inh
COCC(=O)N1CCC(Oc2ccc(C(=O)N(C)CCCC3CCCC3)cc2)CC1 | x | u | x | -67* | u
COc1ccc(Nc2ncnc3sc(-c4ccccc4)cc23)cc1OC | u | u | u | -62* | 0%
Nc1nc(N)c(-c2cccc(C(F)(F)F)c2)c(Cc2cccc(C(F)(F)F)c2)n1 | u | u | u | -75* | -29%
Cc1ccc(NC(=O)c2c(C)oc3ccc(O)c(CN4CCCCCC4)c23)c(C)c1 | 3.5µM* | x | u | -65* | 0%
O=C(c1cc(COc2ccc3ncccc3c2)on1)N1CCC(O)CC1 | u | 8.9µM* | -26% | -82* | -27%
CCc1ccccc1NC(=O)/C(=C/c1ccco1)c1ccccc1 | u | u | 16µM* | -24 | u
O=S(=O)(c1ccc(Cl)cc1)c1nc(-c2ccco2)oc1SCc1ccc(F)cc1 | u | x | -19%[46.1 µM] | -20 | u
COc1ccccc1NC(=S)N(Cc1ccccc1)Cc1cccs1 | 1.4µM* | 8% | -2% | -20 | 17%
COc1ccccc1CNc1ncnc2sc(C(=O)N3CCN(C)CC3)c(C)c12 | x | x | x | x | 3%
Cc1ccc2c(C)c3ccc4ccccc4c3c[n+]2c1 | u | 13µM* | -27% | -95* | u
O=C(c1ccc(Br)s1)N(Cc1cccnc1)c1nc2ccc(F)cc2s1 | x | x | 1%[46.1 µM] | 14 | -5%
COc1ccc(-c2ccc(=O)n(CC(=O)NCC3COCCO3)n2)cc1 (stereo not given) | -14%[46.1 µM] | 15% | 15% | -18 | -14%
O=C(COc1ccccc1C(=O)Nc1ccccc1)c1ccc(Br)cc1 | -25%[46.1 µM] | -8% | -24% | -38 | -11%
C=CCn1c(=NC(=O)C2COc3ccccc3O2)sc2cc(S(N)(=O)=O)ccc21 (stereo not given) | 13% | 0% | 2% | 24 | 32µM*
O=C(CCNC(=O)c1ccc(Br)cc1)NC1CCCc2ccccc21 (stereo not given) | 2.2µM* | -22% | 7.1µM* | -81* | -6%
Cc1ccc(S(=O)(=O)N2CCN(CC(=O)N3CCOCC3)CC2)cc1 | u | 8%[8.37 µM] | 15%[46.1 µM] | 4 | 4%
COc1cc(CNc2ccc(N3CCCCC3)cc2)ccc1OCC(=O)NC(C)(C)C | u | 10µM* | u | -86* | u
c1ccc(CN2CCC(Nc3nc(-c4cccs4)nc4ccccc34)CC2)cc1 | 12µM* | u | u | u | u
COc1ccc(/C=N/Nc2cc(C)nc(-n3nc(C)cc3C)n2)c(OC)c1 | u | u | 21µM* | -98* | 28µM*
Cc1ccc(CC(=O)Nc2cccnc2)cc1 | x | -1% | x | 0 | 6%
O=C(NCc1ccc(F)cc1)c1c2c(nc3ccccc13)CCN(Cc1ccccc1)C2 | u | 4% | -1% | 10 | -15%
CCc1sc(C(=O)Nc2cc(Cl)ccc2N2CCCCC2)cc1C | 5% | u | 8% | -63* | -7%
COc1ccc(-c2nn(-c3ccccc3)cc2C(=O)OCC(=O)c2ccc(C)c([N+](=O)[O-])c2)cc1 | -21% | 7.1µM* | 4% | u | u
Cc1c(C(=O)Nc2cccc(C(F)(F)F)c2)oc2ccc(S(=O)(=O)N3CCC4(CC3)OCCO4)cc12 | x | x | 29%[46.1 µM] | -11 | 16µM*
COc1ccc(-n2nc(C(=O)c3cccs3)cc(-c3nc4ccccc4[nH]3)c2=N)cc1 | 1% | 11µM* | 3% | 160 | 6%
